High-throughput results from PubChem.
Rows were chosen to be rich in hits. Some 19% of all compounds tested hit in one or more screens of this group.
DT40 TDP1 no CPT: qHTS for Inhibitors of human tyrosyl-DNA phosphodiesterase 1 (TDP1): qHTS in cells in absence of CPT; 15% of 420,000 active; DT40 Tdp1-/- hTDP1 cells, no CPT, ATP luminescence, 48 h; AID 686978, 2013; Potency, µM (series often up to 46.2 µM), actives largely listed as inhibitors; note: nearly all actives have a fitted effect of over 55% in size
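Cells were dispensed at 400 per well, compounds added by pin tool, plates incubated ≥48 hr at 37 °C, then CellTiter-Glo added for 30 min at room temperature before luminescence reading. Line: DT40 Tdp1-/- complemented with hTDP1; camptothecin omitted.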
HT1080NT lethal: kills 2HG-producing HT-1080-NT fibrosarcoma cells; HT-1080-NT fibrosarcoma viability, CellTiter-Glo ATP luminescence, 48 h; Potency, µM (doses to about 46.1 µM), most hits filed as cytotoxic; 1.6% of 360,000 active;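 note: NT is the 2HG producing partner of a matched IDH1 knockdown line; nearly all actives have a fitted effect of over 55% in size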
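HT-1080-NT fibrosarcoma cells (2HG-overproducing), 750 cells/well in RPMI with 5% FBS, dosed after 2 h and incubated 48 h at 37C. CellTiter-Glo luminescence normalized to DMSO and no-cell wells; concentration-response curves fitted and classed.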
TDP1 cell CPT: DT40-hTDP1 cell growth loss with CPT; 12% of 420,000 active; chicken DT40 Tdp1-/-;hTDP1 cells + 20 nM CPT, ATP luminescence, 48 h; Potency, µM (highest dose often 46.2 µM), actives largely listed as inhibitors; note: nearly all actives have a fitted effect of over 55% in size
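Chicken DT40 Tdp1-/- cells stably complemented with human TDP1 were seeded at 400 cells/well in medium containing 20 nM camptothecin, exposed to pin-transferred compounds, and grown at 37 °C for at least 48 hr. Viability was read as ATP luminescence.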
IL1B secr inh: inhibitors of inflammasome signaling (IL-1 beta secretion); THP-1 LPS/ATP IL-1B secretion, AlphaLISA, 16 h; hits give low values; activity change, % at 57.5 µM; 4.7% of 360,000 active; in the data active = activity change below about -50%; inconclusive = mostly about -30% to -49%
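Secreted IL-1B measured by AlphaLISA bead assay after 16 h compound exposure of THP-1 cells; compounds (final up to 57.5 uM) added 1 h before LPS (250 ng/mL) and ATP (1.25 mM) stimulation; lower signal means less secretion.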
HT1080 IDH1KD tx: toxicity to HT-1080 IDH1 knockdown cells (counter line) | Potency, µM (doses to about 46.1 µM), most hits filed as cytotoxic | HT-1080 IDH1 knockdown viability, ATP luminescence, 48 h | 2% of 360,000 active | AID 686971
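Luminescent ATP read-out (CellTiter-Glo, 10 min at room temperature) after 48 h compound exposure at 37 °C gave viability of IDH1-knockdown HT-1080 cells. Activity was normalised to DMSO and cell-free wells, then fitted as concentration-response curves.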
Hits are given with their value; n = inactive; u = inconclusive; x = no result given; ! = not confirmed by another sample; [ ] = remark or other dose. Unless noted, calls come from the whole dose curve; as a rule, active = well fitted curve in the direction sought with a large enough effect; inconclusive = small, poorly fitted or top-dose-only effect, or another doubt; inactive = no such curve, though single readings can be large; an effect the other way counts as inactive or inconclusive.

SMILES	DT40 TDP1 no CPT	HT1080NT lethal	TDP1 cell CPT	IL1B secr inh	HT1080 IDH1KD tx
N#Cc1cc(C(=O)Cc2ccccc2)c[nH]1	n	n	n	n	n
COc1cccc(C2c3c(-c4ccccc4)n[nH]c3C(=O)N2c2ccc(C(=O)O)cc2)c1 (configuration not stated)	n	n	n	n	n
O=C(C1=C[C@@H](c2ccc(C(F)(F)F)cc2)C[C@@H](OCc2ccc(CO)cc2)O1)N1CCN(Cc2ccc3c(c2)OCO3)CC1	21µM	n	21µM	-70	u
Cc1ccc2cc(CN(CCN3CCCC3)C(=O)Nc3ccc(F)cc3)c(=O)[nH]c2c1C	18µM	23µM	23µM	u	u
O=C(CCn1cccc1)Nc1ccc(OC(F)(F)F)cc1	n	n	n	n	n
O=C(COC(=O)c1ccccc1C(=O)c1ccc(Cl)c([N+](=O)[O-])c1)NC1CC1	16µM	6.5µM	18µM	-103	4.6µM
O=C(Cc1ccc(S(=O)(=O)N2CCCC2)s1)N1CCN(c2ccccc2)CC1	n	n	n	n	n
COc1cc(C(CCN2CCCC2)c2c(OC)cc(OC)c3c(C)cc(=O)oc23)cc(OC)c1OC (configuration not stated)	23µM	n	13µM	n	n
Cc1cc(C)cc(NC2=C(N)C(=O)c3ccccc3C2=O)c1	n	n	u	n	n
CCOC(=O)C=C(C(=O)OCC)C(=O)OCC	4.6µM	n	4.6µM	n	n
Nc1nccnc1C(=O)OCC(=O)NC1CCCc2ccccc21 (configuration not stated)	n	n[9.24 µM]	n	n	n
Nc1nc(NCC2CCCO2)nc(NCC2CCCO2)c1[N+](=O)[O-] (configuration not stated)	n	n	n	n	n
Cc1ccc(NC(=O)C2=C(O)c3sccc3N(C)S2(=O)=O)cc1	21µM	n	u	n	n
O=C/C(=C\Nc1ccc(S(=O)(=O)CCO)cc1)c1nc2cc(Cl)ccc2o1	n	n	n	n	n
N#Cc1ccsc1NC(=O)CCc1ccccc1	21µM	u	u	n	u
CC(C)(C)CC(=O)Nc1ccc(S(=O)(=O)NC2=NCCCCC2)cc1	n	n	n	n	n
COc1cc(/C=C2/SC(=O)NC2=O)ccc1OC(=O)c1ccco1	16µM	n	16µM	n	n
Cc1ccc(S(=O)(=O)NCC(=O)OCC(=O)Nc2cccc(S(=O)(=O)N3CCOCC3)c2)cc1	n	n	n	n	n
COc1ccc(S(=O)(=O)NNC(=O)c2ccc(-n3c(C)ccc3C)cc2)cc1	n	n	n	n	n
COc1ccccc1NC(=O)CCN1C(=O)c2ccccc2C1=O	n	n	n	n	n
O=C(Nc1ccon1)c1cc(-c2ccccc2)nc2ccccc12	u	n	n	n	n
COC(=O)CN1C(=O)S/C(=C/c2ccc(N3CCCCC3)o2)C1=O	u	n	u	n	n
Cc1nnc(NC(=O)c2ccc(F)c(S(=O)(=O)N3CCCCC3)c2)s1	n	n	n	n	n
CC(=O)c1ccc(NC(=O)c2c3c(nc4ccccc24)C(=O)N(C2CCCCC2)C3)cc1	21µM	x	21µM	x	x
CCCCC(CCC(=O)Nc1nccs1)C(=O)O (configuration not stated)	n	n	n	n	n
SMILES	DT40 TDP1 no CPT	HT1080NT lethal	TDP1 cell CPT	IL1B secr inh	HT1080 IDH1KD tx
Nc1cccc(-c2cn3cccnc3n2)c1	u	n	21µM	n	n
Cc1ccc(NC(=O)C2CCCN(c3ncnc4onc(C)c34)C2)cc1Cl (configuration not stated)	16µM	x	10µM	x	x
Cc1ccc(C(C(=O)NC2CCCC2)N(C(=O)Cc2cccs2)c2ccc3c(c2)OCCO3)cc1 (configuration not stated)	u	n	u	-58.4	n
COc1ccc(NC(=O)COC(=O)/C=C/c2cnc3ccccc3n2)cc1	n	n	n	n	n
CCOC(=O)C1CCN(C(=O)Cn2ncc3c4ccccc4n(Cc4ccccc4)c3c2=O)CC1	7.3µM	x	8.2µM	x	x
O=C(O)c1ccc(NS(=O)(=O)Cc2ccc(Cl)c(Cl)c2)cc1	n	n	n	n	n
CCOc1ccc(S(=O)(=O)N2CCOCC2)c2ccccc12	n	n	n	n	n
COC(=O)c1scc(-c2ccc(C)cc2)c1S(=O)(=O)Nc1ccc(F)cc1F	n	x	n	x	x
O=C(NC(=O)c1ccccc1O)c1ccc2c(c1)CCO2	20.6µM	n	n	n	n
COC(=O)c1c(NC(=O)Nc2ccc(Cl)cc2)sc(C)c1C	u	u	u	n	n
COc1ccccc1-n1c(SCC(=O)NCc2ccc3c(c2)OCO3)nc2cc([N+](=O)[O-])ccc21	21µM	n	4.1µM	u	n
Cc1ccc(NC(=O)C2(S(=O)(=O)c3ccc(Cl)cc3)CC2)c(Br)c1	16.4µM	n	u	n	n
Cc1cccc(CCN(C(=O)Cc2cccs2)C(C(=O)NC2CCCCC2)c2cccnc2)c1 (configuration not stated)	u	n	5.8µM	u	n
COc1ccc(C(=O)Nc2ccc3ccccc3n2)c(OC)c1OC	u	n	u	-76	n
Cc1noc(C)c1-c1ccc(C(=O)NCC2CC2)c2occc12	u	n	u	n	n
CC(C)NC(=O)c1sc2ncccc2c1-n1cccc1	2.6µM	x	u	x	x
CCC1CCCCN1CCCNC(=O)c1ccc2c(c1)NC(=O)CS2 (configuration not stated)	n	n	n	n	n
CN(CCc1ccccc1)C1CCCN(C(=O)Cn2cccn2)C1 (configuration not stated)	n	n	n	n	n
CN1CCc2nc(SCC(=O)Nc3ccc(OC(F)(F)F)cc3)c(C#N)c(-c3cccs3)c2C1	23µM	n	15µM	n	n
Clc1cccc(Cl)c1CO/N=C/c1c(-c2ccccc2)nc2n1CCS2	20.6µM	u	18.4µM	n	n
O=S1(=O)N=C(Nc2ccc(O)cc2)c2ccccc21	n	n	n	n	n
CCc1ccc2[nH]c(=O)c(CN(Cc3ccccc3)Cc3nnnn3C(C)(C)C)cc2c1	11.2µM	x	14.1µM	x	x
CCOc1ccccc1NC(=O)c1c(NCc2sccc2C)sc2c1CCC(C)C2 (configuration not stated)	6.51µM	x	6.51µM	x	x
CN(C(=O)c1cc(COc2ccc(F)cc2Cl)on1)C1CCOC1 (configuration not stated)	u	n	u	n	n
COc1ccc(N2CCN(C(=O)c3ccc(COc4ccc5c(C)cc(=O)oc5c4)cc3)CC2)cc1	16µM	n	u	n	n
SMILES	DT40 TDP1 no CPT	HT1080NT lethal	TDP1 cell CPT	IL1B secr inh	HT1080 IDH1KD tx
CNC(=O)CSc1nnc(NC(=O)C2CC(=O)N(c3ccccc3OC)C2)s1 (configuration not stated)	n	n	n	n	n
Cc1cnc(NC(=O)CSC(=S)N2CCOCC2)s1	n	n	n	n	n
COc1ccccc1CCCNC(=O)C1CCC(=O)N(CCc2ccc(Cl)cc2)C1 (configuration not stated)	23.1µM	n	18.4µM	-51.3	n
CCN(CC(=O)NCc1ccc(Cl)cc1)C(=O)c1sccc1C	n	n[9.24 µM]	u	n	n
CN(Cc1ccccc1)S(=O)(=O)c1ccc(Cl)c(C(=O)N2CCC2)c1	u	n	u	n	n
CCOC(=O)c1ccc(OS(=O)(=O)c2ccccc2)c(OC)c1	u	n	21µM	n	n
Nc1nc(N)c(N=O)c(OCC2CCCCC2)n1	7.31µM	u	11.6µM	u	18.4µM
